Results: PubChem BioAssay (Tox21)
Inconclusive results are not listed. The source made the active and inactive calls. Unless noted, the call rests on the fitted dose curve.

Key:
[1] = Nuclear factor erythroid 2-related factor 2/antioxidant responsive element (Nrf2/ARE) small molecule agonists: qHTS cell viability counter screen in human keratinocytes (AID 1919968; active means well fitted curve in the direction sought with a large enough effect in the repeat runs; an effect the other way counts as inactive or inconclusive; further: nearly all actives have a fitted effect of over 55% in size)
How it was run: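 CellTiter-Fluor fluorescence, read 1 h after reagent, gave viability in the same wells as the ARE-luciferase assay. KeratinoSens cells (1,500/well) had 23 h compound exposure at 37 C/5% CO2 following 5 h plating.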

[2] = Nuclear factor erythroid 2-related factor 2/antioxidant responsive element (Nrf2/ARE) small molecule agonists: luciferase reporter gene qHTS assay in human keratinocytes (AID 1919969); further: nearly all actives have a fitted effect of over 35% in size; further: potency means the concentration at half of the fitted maximal effect
[3] = molecular target: Gonadotropin-releasing hormone receptor (Homo sapiens) (UniProt P30968); test: Human gonadotropin-releasing hormone receptor (GnRHR) small molecule agonists, calcium flux assay in GnRHR-HEK293 cells (AID 1920063); further: nearly all actives have a fitted effect of over 35% in size
How it was run: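 Agonist mode: compounds at 15 concentrations, in triplicate, went onto calcium dye-loaded GnRHR-HEK293 cells. Intracellular calcium was then followed as 480/540 nm fluorescence at 1 s intervals over 3 min.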

[4] = molecular target: KiSS-1 receptor (Homo sapiens) (UniProt Q969F8); test: Human kisspeptin (KISS1R) small molecule agonists, calcium flux assay in KISS1R-HEK293 cells (AID 1920064; active means well fitted curve in the direction sought with a large enough effect in the repeat runs; an effect the other way counts as inactive or inconclusive)
How it was run: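 Agonist mode: intracellular calcium rise tracked at 1 s intervals over 3 min (480/540 nm) immediately after compound addition to dye-loaded KISS1R-HEK293 stable cells. Each compound tested at 15 concentrations in triplicate.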

[5] = G protein-coupled receptor (GPCR) small molecule agonists, calcium flux assay: HEK293 wild type cell line counter screen (AID 1920065)
How it was run: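 Calcium flux counter screen: compound added in agonist mode at 15 concentrations in triplicate to dye-loaded parental HEK293 cells. Fluorescence (480/540) read kinetically for 3 min; ATP served as positive control.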

[6] = p53 small molecule agonists, cell-based qHTS assay with human liver microsomes (AID 1963577);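 further: p53 response element beta-lactamase reporter cells with liver microsomes plus NADPH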
How it was run: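 In this qHTS, p53 response-element beta-lactamase cells receive test compound together with a microsome/NADPH activating system (0.5 mg/mL final each) and are incubated 16 h at 37 C before LiveBLAzer fluorescence detection.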

[7] = p53 small molecule agonists, cell-based qHTS assay with rat liver microsomes (AID 1963578); further: potency means the concentration at half of the fitted maximal effect
How it was run: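 Agonist mode in p53RE-bla reporter cells, with compounds co-incubated 16 h at 37 C alongside 0.5 mg/mL rat liver microsomes and 0.5 mg/mL NADPH (final), followed by a 2 h LiveBLAzer detection step.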

[8] = p53 small molecule agonists, cell-based qHTS assay with human liver microsomes: qHTS cell viability counter screen (AID 1963579); further: nearly all actives have a fitted effect of over 45% in size
How it was run: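 Metabolically activated exposure: compounds, human liver microsomes and NADPH (0.5 mg/mL final apiece) were added to p53RE-bla cells seeded 5 h earlier, left 16 h at 37 C, and then assessed for viability by CellTiter-Glo luminescence.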

[9] = p53 small molecule agonists, cell-based qHTS assay with rat liver microsomes: qHTS cell viability counter screen (AID 1963580); further: nearly all actives have a fitted effect of over 45% in size
How it was run: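 After the beta-lactamase ratio was read, CellTiter-Glo was added to the same wells and luminescence measured at 30 min; cells had been treated 16 h at 37 C with compounds, rat liver microsomes and NADPH (0.5 mg/mL final each).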

[10] = p53 small molecule agonists, cell-based qHTS assay (AID 1963582; active means well fitted activation curve with a large enough effect in the signal ratio in the repeat runs, not every such curve was filed as active; the % refers to the signal ratio)
How it was run: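 Read-out is beta-lactamase FRET fluorescence after 2 h at room temperature with LiveBLAzer B/G substrate. p53 response element-bla cells were treated 16 h at 37 C with compounds in DMSO, added 5 h after seeding.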

[11] = molecular target: 5-hydroxytryptamine receptor 2A (Homo sapiens) (UniProt P28223); test: 5-hydroxytryptamine receptor 2A (HTR2A) small molecule antagonists, cell-based qHTS assay (AID 1963586); further: nearly all actives have a fitted effect of over 45% in size
How it was run: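 CHO cells stably expressing human HTR2A were plated for 18 h at 37 C, then loaded with calcium dye for 1 h. Compounds were preincubated 5 min at room temperature before DOI (4 nM solution) was added. Kinetic fluorescence was read for 3 min.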

[12] = molecular target: 5-hydroxytryptamine receptor 2A (Homo sapiens) (UniProt P28223); test: 5-hydroxytryptamine receptor 2A (HTR2A) small molecule agonists, cell-based qHTS assay (AID 1963587); further: nearly all actives have a fitted effect of over 30% in size
How it was run: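 CHO cells stably expressing human HTR2A, plated 18 h, loaded with calcium dye 1 h at 37 C. Agonist mode: compounds added and intracellular calcium fluorescence recorded kinetically for 2 min at 1 sec intervals.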

[13] = molecular target: Muscarinic acetylcholine receptor M1 (Homo sapiens) (UniProt P11229); test: Cholinergic receptor muscarinic 1 (CHRM1) small molecule antagonists, cell-based qHTS assay (AID 1963588); further: nearly all actives have a fitted effect of over 40% in size
How it was run: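 Compounds were tested at 15 concentrations in three independent runs. Dye-loaded CHRM1-CHO cells were exposed 5 min at room temperature before stimulation by acetylcholine added at 50nM. Intracellular calcium was read kinetically on FDSS for 3 min.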

[14] = molecular target: Muscarinic acetylcholine receptor M1 (Homo sapiens) (UniProt P11229); test: Cholinergic receptor muscarinic 1 (CHRM1) small molecule agonists, cell-based qHTS assay (AID 1963589); further: nearly all actives have a fitted effect of over 35% in size
How it was run: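 Agonist-mode calcium-flux screen: compounds at 15 concentrations, three independent runs, were pin-transferred onto dye-loaded human CHRM1-CHO cells. Fluorescence was then recorded kinetically every second over minutes.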

[15] = cAMP Responsive Elements (CRE) small molecule agonists, cell-based qHTS assay (AID 1963590)
How it was run: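 Agonist mode: compound added to CRE-bla HEK 293T cells (2,000/well, 18 h after plating) for 3 h at 37 C/5% CO2. Reporter activity detected via FRET beta-lactamase substrate, 2 h room-temperature loading.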

[16] = cAMP Responsive Elements (CRE) small molecule antagonists, cell-based qHTS assay (AID 1963591; active means well fitted inhibition curve with a large enough effect in the signal ratio in the repeat runs, not every such curve was filed as active; the % refers to the signal ratio)
How it was run: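 Antagonist mode: compounds are added alongside the adenylyl cyclase activator NKH477 (0.25 uM final) to CRE-bla HEK293T cells for 3 h. LiveBLAzer FRET substrate, 2 h at room temperature, reports bla expression.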

[17] = molecular target: Beta-2 adrenergic receptor (Homo sapiens) (UniProt P07550); test: Adrenergic beta2 receptor (ADRB2) small molecule antagonists, cell-based qHTS assay (AID 1963592); further: series mostly up to about 92 µM; nearly all actives have a fitted effect of over 50% in size
How it was run: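 Assay format: CHO-ADRB2 cells, 18-20hr seeding at 37C/5% CO2, then compound plus 1nM isoproterenol agonist mix for 0.5hr RT. Homogeneous time-resolved fluorescence cAMP detection after 1hr, expressed as 665/615 nm ratio.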

[18] = molecular target: D(2) dopamine receptor (Homo sapiens) (UniProt P14416); test: Dopamine D2 receptor (DRD2) small molecule agonists, cell-based qHTS assay (AID 1963594); further: nearly all actives have a fitted effect of over 35% in size
How it was run: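 HEK293 cells stably expressing human DRD2, pre-treated with PDE inhibitor Ro20-1724 (0.1 mM final) and compound 10 min at room temperature, then stimulated with NKH477 (200nM […]) for 30 min. cAMP read by HTRF (665/620 nm).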

[19] = molecular target: D(2) dopamine receptor (Homo sapiens) (UniProt P14416); test: Dopamine D2 receptor (DRD2) small molecule antagonists, cell-based qHTS assay (AID 1963595; active means well fitted inhibition curve with a large enough effect in the signal ratio in the repeat runs, with a control signal flat; the % refers to the signal ratio)
How it was run: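 HEK293 cells stably expressing DRD2 were preincubated with 0.1 mM Ro20-1724, then with compound for 10 min at room temperature. Cells were stimulated with 200 nM NKH477 plus 12 nM quinpirole for 30 min, and cAMP was read by HTRF.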

[20] = p53 small molecule agonists, cell-based qHTS assay: qHTS cell viability counter screen (AID 1963581); further: nearly all actives have a fitted effect of over 45% in size
How it was run: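 Counter screen read by CellTiter-Glo luminescence (ATP content, 30 min at room temperature), run in the same wells as the beta-lactamase reporter read. HCT-116 p53RE-bla cells saw compounds for 16 h at 37 C.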
On the % scale 0 is the no-effect control and ±100 the full control effect.

Chain of 5-hydroxytryptamine receptor 2A (Homo sapiens) (P28223 whole entry, looked up): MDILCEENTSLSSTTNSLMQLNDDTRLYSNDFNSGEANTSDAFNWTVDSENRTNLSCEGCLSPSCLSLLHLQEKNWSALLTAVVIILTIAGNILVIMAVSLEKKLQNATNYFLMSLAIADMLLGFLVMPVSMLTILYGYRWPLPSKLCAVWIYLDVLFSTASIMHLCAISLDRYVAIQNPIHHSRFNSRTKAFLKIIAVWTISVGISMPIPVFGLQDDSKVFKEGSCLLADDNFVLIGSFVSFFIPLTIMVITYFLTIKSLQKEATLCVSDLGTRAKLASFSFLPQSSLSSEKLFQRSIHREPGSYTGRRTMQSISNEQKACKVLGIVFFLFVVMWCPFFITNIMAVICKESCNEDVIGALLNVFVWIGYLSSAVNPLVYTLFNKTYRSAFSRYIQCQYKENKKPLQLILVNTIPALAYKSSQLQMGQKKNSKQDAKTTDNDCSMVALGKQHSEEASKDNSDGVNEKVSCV
Chain of KiSS-1 receptor (Homo sapiens) (Q969F8 whole entry, looked up): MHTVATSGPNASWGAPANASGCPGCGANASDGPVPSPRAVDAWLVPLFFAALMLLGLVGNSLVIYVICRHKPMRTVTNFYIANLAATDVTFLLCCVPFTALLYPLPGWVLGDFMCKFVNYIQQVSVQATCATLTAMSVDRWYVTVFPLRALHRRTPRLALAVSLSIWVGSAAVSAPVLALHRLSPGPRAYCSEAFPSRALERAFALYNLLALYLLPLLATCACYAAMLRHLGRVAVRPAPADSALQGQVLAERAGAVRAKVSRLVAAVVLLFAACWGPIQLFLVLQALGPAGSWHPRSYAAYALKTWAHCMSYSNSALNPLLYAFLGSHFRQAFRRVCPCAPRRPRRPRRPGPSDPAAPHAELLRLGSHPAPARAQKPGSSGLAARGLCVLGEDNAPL
Chain of Gonadotropin-releasing hormone receptor (Homo sapiens) (P30968 whole entry, looked up): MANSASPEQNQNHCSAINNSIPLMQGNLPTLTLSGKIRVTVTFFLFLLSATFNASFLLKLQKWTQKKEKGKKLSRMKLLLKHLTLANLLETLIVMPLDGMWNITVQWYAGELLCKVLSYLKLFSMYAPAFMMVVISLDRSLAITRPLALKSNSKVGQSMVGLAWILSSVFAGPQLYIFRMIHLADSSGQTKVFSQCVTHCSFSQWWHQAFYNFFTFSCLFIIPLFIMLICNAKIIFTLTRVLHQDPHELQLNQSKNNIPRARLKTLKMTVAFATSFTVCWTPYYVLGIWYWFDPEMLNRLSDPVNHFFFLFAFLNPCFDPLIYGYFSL
Chain of Muscarinic acetylcholine receptor M1 (Homo sapiens) (P11229 whole entry, looked up): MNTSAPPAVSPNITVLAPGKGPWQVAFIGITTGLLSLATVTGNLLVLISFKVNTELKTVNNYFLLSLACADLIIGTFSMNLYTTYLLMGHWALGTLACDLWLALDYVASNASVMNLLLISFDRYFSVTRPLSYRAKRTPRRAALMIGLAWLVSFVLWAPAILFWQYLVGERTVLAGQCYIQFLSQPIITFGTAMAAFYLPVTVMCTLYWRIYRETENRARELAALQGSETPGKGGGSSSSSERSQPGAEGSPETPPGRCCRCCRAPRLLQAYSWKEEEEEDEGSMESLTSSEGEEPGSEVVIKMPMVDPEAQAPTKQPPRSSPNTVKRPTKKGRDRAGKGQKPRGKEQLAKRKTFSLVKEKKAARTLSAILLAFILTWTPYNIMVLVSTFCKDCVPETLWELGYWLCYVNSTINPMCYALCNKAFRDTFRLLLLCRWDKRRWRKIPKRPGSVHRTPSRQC
Chain of Beta-2 adrenergic receptor (Homo sapiens) (P07550 whole entry, looked up): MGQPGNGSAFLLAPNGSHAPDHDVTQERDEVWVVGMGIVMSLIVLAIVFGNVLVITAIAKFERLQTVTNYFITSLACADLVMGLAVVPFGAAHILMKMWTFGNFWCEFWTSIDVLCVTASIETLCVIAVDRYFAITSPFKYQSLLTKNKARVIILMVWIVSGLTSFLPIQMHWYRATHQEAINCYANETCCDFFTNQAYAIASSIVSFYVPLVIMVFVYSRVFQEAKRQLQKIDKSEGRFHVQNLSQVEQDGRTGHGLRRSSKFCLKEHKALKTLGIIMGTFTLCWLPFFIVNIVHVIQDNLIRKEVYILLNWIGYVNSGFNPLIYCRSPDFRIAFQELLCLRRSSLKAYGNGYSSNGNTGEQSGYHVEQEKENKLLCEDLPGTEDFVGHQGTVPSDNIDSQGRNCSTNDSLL
Chain of D(2) dopamine receptor (Homo sapiens) (P14416 whole entry, looked up): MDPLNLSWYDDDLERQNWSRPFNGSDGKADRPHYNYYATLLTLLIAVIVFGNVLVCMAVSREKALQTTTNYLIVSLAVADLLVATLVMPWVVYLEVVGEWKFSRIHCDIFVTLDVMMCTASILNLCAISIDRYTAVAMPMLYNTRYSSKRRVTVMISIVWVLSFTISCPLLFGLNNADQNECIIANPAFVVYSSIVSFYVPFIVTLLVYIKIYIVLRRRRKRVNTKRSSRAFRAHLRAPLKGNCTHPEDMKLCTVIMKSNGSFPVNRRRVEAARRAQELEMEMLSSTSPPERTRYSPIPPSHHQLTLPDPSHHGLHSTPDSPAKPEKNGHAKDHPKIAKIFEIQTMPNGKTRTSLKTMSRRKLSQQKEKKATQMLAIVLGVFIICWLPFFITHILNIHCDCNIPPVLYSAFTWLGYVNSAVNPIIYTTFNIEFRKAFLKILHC

CN(C)C(=O)Nc1cccc(C(F)(F)F)c1
inactive: Potency [1] | Potency [2] | Potency [3] | Potency [4] | Potency [5] | Potency [6] | Potency [7] | Potency [8] | Potency [9] | Potency [10] | Potency [11] | Potency [12] | Potency [13] | Potency [14] | Potency [15] | Potency [16] | Potency [17] | Potency [18] | Potency [19]

CCCCNC(=O)n1c(NC(=O)OC)nc2ccccc21
inactive: Potency [1] | Potency [3] | Potency [4] | Potency [5] | Potency [6] | Potency [7] | Potency [8] | Potency [9] | Potency [11] | Potency [12] | Potency [13] | Potency [14] | Potency [15] | Potency [16] | Potency [17] | Potency [18]
active: Potency [2] 54.2 µM

O=C/C=C/c1ccco1
inactive: Potency [1] | Potency [2] | Potency [3] | Potency [4] | Potency [5] | Potency [6] | Potency [7] | Potency [8] | Potency [9] | Potency [11] | Potency [12] | Potency [13] | Potency [14] | Potency [15] | Potency [16] | Potency [17] | Potency [18]

CC(Cl)Cl
active: Potency [2] 5.84 µM
inactive: Potency [1] | Potency [3] | Potency [4] | Potency [5] | Potency [6] | Potency [7] | Potency [8] | Potency [9] | Potency [10] | Potency [11] | Potency [12] | Potency [14] | Potency [15] | Potency [16] | Potency [17] | Potency [18] | Potency [19]

C#CCO
inactive: Potency [1] | Potency [2] | Potency [3] | Potency [4] | Potency [5] | Potency [6] | Potency [7] | Potency [8] | Potency [9] | Potency [10] | Potency [11] | Potency [12] | Potency [13] | Potency [14] | Potency [15] | Potency [16] | Potency [17] | Potency [18] | Potency [19]

O=C(O)c1ccccn1
inactive: Potency [1] | Potency [2] | Potency [3] | Potency [4] | Potency [5] | Potency [6] | Potency [7] | Potency [8] | Potency [9] | Potency [10] | Potency [11] | Potency [12] | Potency [13] | Potency [14] | Potency [15] | Potency [16] | Potency [17] | Potency [18]

N[C@@H](Cc1ccc(N(CCCl)CCCl)cc1)C(=O)O
inactive: Potency [1] | Potency [2] | Potency [3] | Potency [4] | Potency [5] | Potency [6] | Potency [7] | Potency [8] | Potency [9] | Potency [20] | Potency [15] | Potency [16] | Potency [17] | Potency [18] | Potency [19]

CC(C)=CCN1CC[C@@]2(C)c3cc(O)ccc3C[C@@H]1[C@@H]2C
inactive: Potency [1] | Potency [2] | Potency [3] | Potency [4] | Potency [5] | Potency [6] | Potency [7] | Potency [8] | Potency [9] | Potency [10] | Potency [11] | Potency [14] | Potency [15] | Potency [17] | Potency [18] | Potency [19]

C[C@@H]1CN(C2CCC(C#N)(c3ccc(F)cc3)CC2)CC[C@]1(C(=O)O)c1ccccc1 (some centres undefined)
inactive: Potency [1] | Potency [2] | Potency [3] | Potency [4] | Potency [5] | Potency [6] | Potency [7] | Potency [8] | Potency [9] | Potency [10] | Potency [11] | Potency [12] | Potency [13] | Potency [14] | Potency [15] | Potency [16] | Potency [17] | Potency [18]

Brc1c(Br)c(Br)c(Oc2c(Br)c(Br)c(Br)c(Br)c2Br)c(Br)c1Br
inactive: activity change, negative = cytotoxicity [1] -0.108% [at 19 µM] | activity, positive = activation [2] -3.66% [at 19 µM] | activity change [3] -0.419% [at 11.8 µM, hits give high values] | activation [4] -2.44% [at 15.8 µM] | activation [5] 1.15% [at 11.8 µM] | activation [6] -0.0858% [at 13.5 µM] | activation [7] 0.633% [at 13.6 µM] | activity change, negative = cytotoxicity [8] 1.7% [at 13.5 µM] | activity change, negative = cytotoxicity [20] 13.8% [at 13.5 µM] | activation [10] 0.0757% [at 13.5 µM] | activity, negative = inhibition [11] 9.26% [at 12.7 µM] | activation [12] 1.53% [at 15.9 µM] | activity, negative = inhibition [13] -22.2% [at 12.6 µM] | activation [14] -0.663% [at 15.8 µM] | activation [15] 0.588% [at 19 µM] | activity change, negative = inhibition [16] -8.08% [at 18.9 µM] | activity change, negative = inhibition [17] 1.07% [at 19 µM] | activation [18] 4.7% [at 19 µM]

Cc1cc(Cl)ccc1N=CN(C)C
inactive: Potency [1] | Potency [2] | Potency [3] | Potency [4] | Potency [5] | Potency [6] | Potency [7] | Potency [8] | Potency [9] | Potency [10] | Potency [11] | Potency [12] | Potency [13] | Potency [14] | Potency [15] | Potency [16] | Potency [17] | Potency [19]

O=c1[nH]c2ccccc2c(=O)o1
inactive: Potency [1] | Potency [2] | Potency [3] | Potency [4] | Potency [5] | Potency [6] | Potency [7] | Potency [8] | Potency [9] | Potency [20] | Potency [12] | Potency [13] | Potency [14] | Potency [15] | Potency [16] | Potency [17] | Potency [18] | Potency [19]

BrCC(Br)c1ccccc1 (centres undefined)
inactive: Potency [1] | Potency [2] | Potency [3] | Potency [4] | Potency [5] | Potency [6] | Potency [7] | Potency [8] | Potency [9] | Potency [10] | Potency [11] | Potency [12] | Potency [13] | Potency [14] | Potency [15] | Potency [16] | Potency [17] | Potency [18] | Potency [19]

CNC(=O)Oc1cccc2ccccc12
inactive: Potency [1] | Potency [2] | Potency [3] | Potency [4] | Potency [5] | Potency [6] | Potency [8] | Potency [9] | Potency [10] | Potency [11] | Potency [12] | Potency [13] | Potency [14] | Potency [15] | Potency [16] | Potency [17] | Potency [18] | Potency [19]
active: Potency [7] 32.4 µM
